Laboratory results as given in PubChem BioAssay (NCATS).
“And” between values parts separate entries of the source, which are not always exact repeats. Identical values can stand only once. Results filed as inconclusive are left out. The source made the active and inactive calls. Unless noted, the call rests on the fitted dose curve; in most records, active means well fitted curve in the direction sought with a large enough effect; inconclusive means small, poorly fitted or top-dose-only effect, or another doubt; inactive means no such curve, though single readings can be large; an effect the other way counts as inactive or inconclusive.

Key:
[1] = target: Guanine nucleotide-binding protein G(i) subunit alpha-1 (Homo sapiens) (UniProt P63096); assay: qHTS Assay for Inhibitors of RGS12 GoLoco Motif Activity (Green Fluorophore) (AID 879);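 further: 0% = labeled peptide with Gαi1 and full inhibition = labeled peptide alone without protein; negative values mean loss of peptide binding seen as reduced polarization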
Chain of Guanine nucleotide-binding protein G(i) subunit alpha-1 (Homo sapiens) (P63096 whole entry, looked up): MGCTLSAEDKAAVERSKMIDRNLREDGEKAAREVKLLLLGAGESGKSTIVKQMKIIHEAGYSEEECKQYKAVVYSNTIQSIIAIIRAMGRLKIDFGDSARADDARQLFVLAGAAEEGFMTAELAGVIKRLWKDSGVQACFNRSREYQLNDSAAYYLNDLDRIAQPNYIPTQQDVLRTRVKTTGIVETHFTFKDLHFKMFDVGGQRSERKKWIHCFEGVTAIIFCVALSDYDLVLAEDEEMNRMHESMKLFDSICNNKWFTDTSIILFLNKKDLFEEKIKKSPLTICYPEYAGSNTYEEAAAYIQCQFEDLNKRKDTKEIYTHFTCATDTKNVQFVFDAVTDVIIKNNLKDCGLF
Method in brief: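 Fluorescence polarization assay: 50 nM Gαi1 with 10 nM FITC-labeled RGS12 GoLoco peptide in 10 mM Tris pH 7.5, 150 mM NaCl, 0.1 mM GDP, 0.05% NP40, 10 min at room temperature with compound.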

[2] = target: Cytochrome P450 3A4 (Homo sapiens) (UniProt P08684); assay: qHTS Assay for Activators of Cytochrome P450 3A4 (AID 885); further: nearly all actives have a fitted effect of over 65% in size
Chain of Cytochrome P450 3A4 (Homo sapiens) (P08684 whole entry, looked up): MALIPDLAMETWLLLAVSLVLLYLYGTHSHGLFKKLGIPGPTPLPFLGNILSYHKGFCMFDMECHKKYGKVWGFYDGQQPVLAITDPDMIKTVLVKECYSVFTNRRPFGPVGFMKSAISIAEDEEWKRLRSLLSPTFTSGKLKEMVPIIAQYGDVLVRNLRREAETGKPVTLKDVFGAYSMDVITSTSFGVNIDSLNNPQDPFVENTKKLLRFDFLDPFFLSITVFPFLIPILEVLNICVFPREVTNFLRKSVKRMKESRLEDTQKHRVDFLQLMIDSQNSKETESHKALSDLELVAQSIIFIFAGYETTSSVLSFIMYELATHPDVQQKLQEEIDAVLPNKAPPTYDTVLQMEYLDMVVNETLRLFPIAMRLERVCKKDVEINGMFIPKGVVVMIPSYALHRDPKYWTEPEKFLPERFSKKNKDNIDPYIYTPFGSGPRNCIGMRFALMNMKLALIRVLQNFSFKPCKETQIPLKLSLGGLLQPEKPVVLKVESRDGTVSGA
Method in brief: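 Steps: enzyme/substrate mix dispensed; compound added, 10 min RT; NADPH regeneration solution added, 60 min RT; luciferin detection buffer stops reaction; 20 min later luminescence measured.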

[3] = target: Pyruvate kinase (Leishmania mexicana) (UniProt Q27686); assay: qHTS Validation Assay for Inhibitors of Leishmania Mexicana Pyruvate Kinase (AID 945);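 further: 0% = DMSO only neutral control wells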
Chain of Pyruvate kinase (Leishmania mexicana) (Q27686 2-499 E452W): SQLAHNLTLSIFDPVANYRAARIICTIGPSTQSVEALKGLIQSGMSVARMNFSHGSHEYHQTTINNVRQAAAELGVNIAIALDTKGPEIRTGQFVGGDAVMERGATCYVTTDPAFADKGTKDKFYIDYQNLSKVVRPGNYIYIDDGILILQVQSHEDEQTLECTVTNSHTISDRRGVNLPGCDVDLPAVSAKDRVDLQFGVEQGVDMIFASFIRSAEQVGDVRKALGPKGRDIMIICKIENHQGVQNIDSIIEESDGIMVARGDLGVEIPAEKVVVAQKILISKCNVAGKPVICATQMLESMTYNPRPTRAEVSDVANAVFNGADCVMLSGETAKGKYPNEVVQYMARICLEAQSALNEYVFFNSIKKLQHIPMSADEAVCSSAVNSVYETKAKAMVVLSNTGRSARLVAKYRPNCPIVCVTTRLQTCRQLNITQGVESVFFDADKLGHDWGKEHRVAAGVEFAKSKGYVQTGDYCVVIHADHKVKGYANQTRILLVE
Method in brief: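 Read-out: luminescence from PKLight stop/detection reagent, data normalized to DMSO. Reaction: 0.2 nM E451W LmPYK, 0.5 mM PEP, 0.1 mM ADP, pH 7.2, 1 h room temperature.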

[4] = target: Cytochrome P450 3A4 (Homo sapiens) (UniProt P08684); assay: qHTS Assay for Inhibitors and Substrates of Cytochrome P450 3A4 (AID 884); further: nearly all actives have a fitted effect of over 50% in size; further: potency means the concentration at half of the fitted maximal effect
Method in brief: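 20 nM human CYP3A4 with 25 uM Luciferin-PPXE (at KM) in 200 mM KPO4, preincubated 10 min with compound; NADPH regeneration started a 60 min RT reaction. Luciferin detected by luminescence, normalized to 57 uM ketoconazole as full inhibition.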

[5] = qHTS Assay for Identification of Small Molecule Antagonists for Thrombopoietin (TPO) Signaling Pathway (AID 918); details: TPO-dependent cell signaling reporter, antagonist mode; further: potency means the concentration at half of the fitted maximal effect; nearly all actives have a fitted effect of over 60% in size
Method in brief: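 First, Ba/F3 reporter cells expressing human TPO receptor were held overnight without IL-3. Next, compound and 26 pM TPO were added. After 24 hrs incubation at 37 C, luciferase luminescence under the Glycoprotein IIb promoter was recorded.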

[6] = target: Muscarinic acetylcholine receptor M1 (Rattus norvegicus) (UniProt P08482); assay: qHTS Assay for Antagonists of Acetylcholine Muscarinic M1 Receptor: Kinetic Measurement of Intracellular Calcium Response (AID 943); further: nearly all actives have a fitted effect of over 75% in size; further: potency means the concentration at half of the fitted maximal effect
Chain of Muscarinic acetylcholine receptor M1 (Rattus norvegicus) (P08482 whole entry, looked up): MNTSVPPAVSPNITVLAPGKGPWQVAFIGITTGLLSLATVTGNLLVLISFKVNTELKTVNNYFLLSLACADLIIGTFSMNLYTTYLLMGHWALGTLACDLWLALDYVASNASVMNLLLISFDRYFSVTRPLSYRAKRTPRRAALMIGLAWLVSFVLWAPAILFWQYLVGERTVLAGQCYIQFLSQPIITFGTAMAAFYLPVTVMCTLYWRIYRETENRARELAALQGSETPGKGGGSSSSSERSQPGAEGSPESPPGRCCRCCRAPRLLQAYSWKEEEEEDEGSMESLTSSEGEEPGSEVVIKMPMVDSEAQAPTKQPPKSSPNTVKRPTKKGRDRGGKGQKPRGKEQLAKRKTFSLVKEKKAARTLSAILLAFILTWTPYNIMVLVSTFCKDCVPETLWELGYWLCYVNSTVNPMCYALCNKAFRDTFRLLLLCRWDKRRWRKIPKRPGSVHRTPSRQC
Method in brief: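 Intracellular calcium flux, recorded with Fluo-4 in a kinetic plate reader, served as signal; the response to carbachol at EC80 (100 nM final) was taken as maximal over minimal fluorescence after a 10 min compound pre-incubation in rat M1-CHO cells.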

[7] = target: Muscarinic acetylcholine receptor M1 (Rattus norvegicus) (UniProt P08482); assay: qHTS Assay for Antagonists of Acetylcholine Muscarinic M1 Receptor: Measurement of IP-One Response (AID 944); further: nearly all actives have a fitted effect of over 75% in size; further: potency means the concentration at half of the fitted maximal effect
Method in brief: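 Steps: plate transfected CHO-M1 cells overnight; add test compound, 10 min; add carbachol (200 nM, EC80) in stimulation buffer with LiCl; incubate 30 min; add labelled IP1 tracer and anti-IP1 antibody in lysis buffer; read HTRF after 10 min.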

[8] = qHTS Assay for Identification of Small Molecule Antagonists for NFkB Signaling Pathway (AID 895; active means well fitted inhibition curve with a large enough effect in the signal ratio, with a control signal flat, not every such curve was filed as active; the % refers to the signal ratio; further: potency means the concentration at half of the fitted maximal effect)
Method in brief: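 Beta-lactamase reporter read-out (460 and 530 nm emission ratio, 405 nm excitation, 2 hrs substrate loading RT) after 5 hr stimulation with 10 pM TNF alpha in compound-treated NFkB-bla ME-180 cells in low-serum medium.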

[9] = qHTS Assay for Identification of Small Molecule Agonists for Thrombopoietin (TPO) Signaling Pathway (AID 917); further: potency means the concentration at half of the fitted maximal effect
Method in brief: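 Murine Ba/F3 cells stably expressing human TPO receptor and a Glycoprotein IIb promoter–luciferase reporter were IL-3-starved overnight, then treated with compounds plus TPO (26 pM final, its EC50) for 24 hrs at 37 C; luminescence was read.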

[10] = target: Cytochrome P450 2D6 (Homo sapiens) (UniProt P10635); assay: qHTS Assay for Inhibitors and Substrates of Cytochrome P450 2D6 (AID 891); further: nearly all actives have a fitted effect of over 60% in size; further: potency means the concentration at half of the fitted maximal effect
Chain of Cytochrome P450 2D6 (Homo sapiens) (P10635 whole entry, looked up): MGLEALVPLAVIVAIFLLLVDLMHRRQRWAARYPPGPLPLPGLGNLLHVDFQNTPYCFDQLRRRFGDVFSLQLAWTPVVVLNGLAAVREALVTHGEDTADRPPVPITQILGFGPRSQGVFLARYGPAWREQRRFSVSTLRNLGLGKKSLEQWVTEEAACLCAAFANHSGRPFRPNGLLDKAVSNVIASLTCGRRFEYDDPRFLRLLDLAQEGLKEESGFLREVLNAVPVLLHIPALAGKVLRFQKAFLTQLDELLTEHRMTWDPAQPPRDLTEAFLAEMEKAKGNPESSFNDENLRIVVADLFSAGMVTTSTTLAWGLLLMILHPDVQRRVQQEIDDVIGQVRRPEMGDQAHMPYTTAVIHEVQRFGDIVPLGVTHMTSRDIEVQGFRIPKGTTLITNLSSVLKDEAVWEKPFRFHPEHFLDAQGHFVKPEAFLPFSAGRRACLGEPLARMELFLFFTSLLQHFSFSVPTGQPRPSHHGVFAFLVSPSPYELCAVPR
Method in brief: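 Human CYP2D6 (5 nM) with 30 uM Luciferin-ME EGE (at Km) in 100 mM KPO4, compound preincubated 10 min, then NADPH regeneration system for 60 min at room temperature. Luciferin read by luminescence; normalized to 1.43 uM quinidine.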

[11] = target: Cytochrome P450 2C9 (Homo sapiens) (UniProt P11712); assay: qHTS Assay for Inhibitors and Substrates of Cytochrome P450 2C9 (AID 883); further: nearly all actives have a fitted effect of over 60% in size; further: potency means the concentration at half of the fitted maximal effect
Chain of Cytochrome P450 2C9 (Homo sapiens) (P11712 whole entry, looked up): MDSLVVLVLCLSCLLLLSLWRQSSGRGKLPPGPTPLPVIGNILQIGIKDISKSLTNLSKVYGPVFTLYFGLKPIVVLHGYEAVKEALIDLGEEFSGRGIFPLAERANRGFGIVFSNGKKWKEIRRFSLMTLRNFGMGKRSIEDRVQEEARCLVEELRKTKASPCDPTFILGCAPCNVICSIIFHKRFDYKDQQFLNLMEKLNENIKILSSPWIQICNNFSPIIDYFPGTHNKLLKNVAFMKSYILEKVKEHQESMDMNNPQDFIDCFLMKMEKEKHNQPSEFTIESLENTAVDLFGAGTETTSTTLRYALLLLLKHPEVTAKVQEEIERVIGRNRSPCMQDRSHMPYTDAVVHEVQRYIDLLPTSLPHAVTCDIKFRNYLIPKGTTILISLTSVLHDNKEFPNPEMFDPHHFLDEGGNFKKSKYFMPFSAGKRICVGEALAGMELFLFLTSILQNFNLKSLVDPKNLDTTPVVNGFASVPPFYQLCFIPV
Method in brief: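 Turnover of Luciferin-H (100uM, KM) by 10nM human CYP2C9 was measured over 60 min at 37C with NADPH regeneration; inhibitors and some substrates reduce luminescence. Data normalized to sulphaphenazole 57uM.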

[12] = Confirmation and Secondary Assay for Modulators of Hemoglobin Beta Chain Splicing at IVS2 654 locus (AID 910);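 further: HeLa cells stably carrying EGFP split by mutant beta-globin IVS2-654 intron; per-well total GFP intensity by laser scanning cytometry after 2-day treatment; % of control where 0% means no effect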
Method in brief: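 Readout: per-well total peak green fluorescence (488 nm ex, 500–520 nm em) from objects 5–250 µm, reflecting correct splicing of an EGFP-654 reporter. Compounds were applied for 2 days at 37 °C to overnight-plated HeLa EGFP-654 cells; controls were DMSO and 500 nM IVS2-654 PNA.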

[13] = Confirmation and Secondary Assay for Modulators of Hemoglobin Beta Chain Splicing at IVS2 705 locus (AID 930);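 further: HeLa cells stably expressing the EGFP-705 splicing reporter; GFP fluorescence per well restored by corrected splicing of the IVS2-705 intron in EGFP; series mostly up to about 46 µM; % of control where 0% means no effect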
Method in brief: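 Secondary splice-site specificity test uses HeLa expressing CMV-driven EGFP interrupted by IVS2-705; cells were treated 2 days at 37C with 500 nM antisense PNA as positive control.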

[14] = qHTS Assay for Identification of Small Molecule Agonists for Hypoxia Response Element Signaling Pathway (AID 914; active means well fitted activation curve with a large enough effect in the signal ratio, with a control signal flat, not every such curve was filed as active; the % refers to the signal ratio; further: % of control where 0% means no effect); details: ME-180 (cervical carcinoma) HRE-bla reporter, beta-lactamase ratio, CoCl2, 17 h; active compounds read high
Method in brief: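 qHTS titration; ME-180 HRE-bla cells; EC50 CoCl2 co-treatment, 17 h at 37 degrees Celsius; CCF4 dye, ex 405nm, em 460nm and 530nm; %Activity from ratio; AC50.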

CN1CCC(c2c[nH]c3ccc(O)cc23)CC1
inactive: Potency [1] | outcome [2] | Potency [3]

COc1ccc2c(c1)/C(=C/c1cnc[nH]1)C(=O)N2
active: Potency [4] 0.794 µM | Potency [5] 10 µM
inactive: outcome [2] | Potency [6] | Potency [3]

C[C@@H]1O[C@H](C[N+](C)(C)C)CS1
inactive: Potency [1] | Potency [6] | Potency [7] | Potency [3]

O=P(O)(O)C(Cl)(Cl)P(=O)(O)O
inactive: Potency [1] | Potency [8] | Potency [9] | Potency [6] | Potency [7] | Potency [3]

CCCn1c(=O)c2[nH]c(C3CCCC3)nc2n(CCCOC(=O)c2ccc(S(=O)(=O)F)cc2)c1=O
inactive: outcome [2] | Potency [9] | Potency [3]
active: Potency [8] 10 µM | Potency [6] 5.01 µM

C[C@@H](CO)NC(=O)[C@@H]1C=C2c3cccc4[nH]cc(c34)C[C@H]2N(C)C1
inactive: outcome [2]

CNC(=O)OCC[N+](C)(C)C
inactive: Potency [1] | Potency [10] | Potency [9] | Potency [6] | Potency [7] | Potency [3]

CN(N=O)c1ccc(O)c(O)c1
inactive: Potency [11] | Potency [4] | Potency [10] | Potency [9] | Potency [7] | Potency [3]

COc1ccc2c(c1)c(CCN1CCOCC1)c(C)n2C(=O)c1cccc(Cl)c1Cl
active: Potency [4] 3.16 µM
inactive: outcome [2]

Cc1[nH]c2ccc(O)cc2c1CCN
inactive: outcome [2] | Potency [8] | Potency [9] | Potency [6] | Potency [7] | Potency [3]

CCCN(CCC)C1Cc2cc(OC)c(OC)cc2C1
active: Potency [6] 1.26 µM | Potency [7] 2.51 µM
inactive: Potency [11] | Potency [8] | Potency [9] | Potency [3]

NNC(=O)c1ccc(O)cc1
inactive: outcome [2] | Potency [8] | Potency [9] | Potency [6] | Potency [3]
active: Potency [4] 5.01 µM

CC(C)NP(=O)(NC(C)C)OP(=O)(NC(C)C)NC(C)C
inactive: Potency [1] | Potency [8] | Potency [9] | Potency [7] | Potency [3]

C[C@@H]1[C@@H]2Cc3ccc(O)cc3[C@@]1(C)CCN2CC1CC1
active: Potency [6] 14.1 µM | Potency [7] 15.8 µM
inactive: Potency [1] | Potency [8] | Potency [9] | Potency [3]

C=CCN1CC[C@]23c4c5ccc(O)c4O[C@H]2/C(=N/NC(=O)c2ccccc2)CC[C@@]3(O)[C@H]1C5
inactive: outcome [2]

O=C1C=C2C=C[C@@H]3C[C@@]2(O1)[C@H]1CCCCN31
inactive: Potency [4]

CN1C2CCC1CC(OC(c1ccccc1)c1ccccc1N)C2 (centres undefined)
inactive: Potency [4] | outcome [12] | outcome [13]

Nc1ccc(CCN2CCN(c3cccc(C(F)(F)F)c3)CC2)cc1
inactive: outcome [2] | activation [14] -27.7% | Potency [3]
active: Potency [4] 7.94 µM | Potency [6] 11.2 µM

CC1OC1P(=O)(O)O (centres undefined)
inactive: Potency [4]

Clc1ccc(Cl)cc1
inactive: Potency [4] | outcome [12] | outcome [13]

CCCN(CCC)[C@H]1CCc2c(F)ccc(O)c2C1
inactive: Potency [1] | Potency [9] | Potency [3]
active: Potency [10] 631 nM and 1.58 µM | Potency [6] 6.31 µM | Potency [7] 8.91 µM

CC(N)Cc1ccc(O)cc1 (centres undefined)
inactive: Potency [4] | outcome [12] | outcome [13]

COc1ccc(OC)c(C(O)C(C)N)c1 (centres undefined)
inactive: Potency [4] | outcome [12] | outcome [13]

O=[N+]([O-])c1cc(O)c(O)c([N+](=O)[O-])c1
active: Potency [11] 10 µM and 794 nM
inactive: Potency [10] | Potency [8] | outcome [12] | Potency [9] | outcome [13] | Potency [6] | Potency [7] | Potency [3]

C[N+]1(C)[C@@H]2CC[C@H]1CC(OC(=O)c1c[nH]c3ccccc13)C2 (some centres undefined)
inactive: outcome [2] | Potency [3]
active: Potency [4] 7.94 µM | Potency [5] 10 µM

c1ccc2c(c1)[I+]c1ccccc1-2
inactive: outcome [2] | Potency [7] | Potency [3]
active: Potency [4] 3.16 µM | Potency [10] 3.98 µM and 794 nM | Potency [5] 0.0398 µM

[N-]=[N+]=CC(=O)OCC(N)C(=O)O (centres undefined)
inactive: Potency [4] | outcome [12] | outcome [13]

O=[N+]([O-])c1ccc2nc(N3CCNCC3)ccc2c1
inactive: Potency [1] | outcome [2] | activation [14] -10.4% | Potency [7] | Potency [3]

CCCn1c(C)c(C(=O)c2ccc3ccccc3c2)c2ccccc21
active: Potency [9] 10 µM
inactive: Potency [4] | Potency [7] | Potency [3]
